Nine molecules from PubChem BioAssay (EPA / NIEHS) can be followed below.

Values joined by “and” are separate entries in the source; they are usually repeats but may differ in a detail not shown here. Equal values may be shown once. Active and inactive are the calls of the source. The calls were made as follows: active = hit-call score of the fitted dose curve at least 0.9, where 1 is the maximum; inactive = score below 0.9.

Assay [1] can be described thus: BSK_BT_PBMCCytotoxicity: PBMC Cytotoxicity Assessment in the BioMAP Diversity Plus: BT Assay (AID 2284225).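 Also: PBMC viability measured by Alamar Blue dye reduction fluorescence.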 As to conditions: primary human B cells with PBMC. The method in brief: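 Primary human co-culture of B cells and PBMC, pre-dosed 1 h then activated with SEB and TSST-1. Cytotoxicity is taken from Alamar Blue dye reduction, added for 6 h at the end of a 90 h incubation.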

Read-out in assay [2]: Secreted IgG (sIgG), gene 3500
The assay can be described thus: BSK_BT_sIgG: BioMAP Diversity Plus: BT Assay for Secreted IgG (sIgG) Biomarker Activity (AID 2284226). The conditions noted are these: primary human B cells with PBMC. The method in brief: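 Human B cell/PBMC co-culture; compound exposure 24 h; sIgG by ELISA; gain-of-signal fit vs DMSO baseline.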

Assay [3] in a line: BSK_BT_Bcell_Proliferation: Viability Assessment in the BioMAP Diversity Plus: BT Assay for B cell Proliferation (AID 2284227). As to conditions: primary human B cells with PBMC. Put shortly:
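Human B cell/PBMC co-culture; test chemical added; 72 h; TCA fix (10%), 0.1% SRB stain, A560 for total protein as a proliferation read-out; positive-direction fit vs DMSO baseline.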

Read-out in assay [4]: Interleukin 6 (IL6), IL6 (gene 3569)
The assay can be described thus: BSK_BT_xIL6: BioMAP Diversity Plus: BT Assay for Interleukin 6 (IL6) Biomarker Activity (AID 2284228). As to conditions: primary human B cells with PBMC. The method in brief:
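Secreted IL-6 in the primary human B cell plus PBMC system, measured by Luminex at 24 h post-chemical, DMSO as baseline. Alamar Blue viability: 75,000 cells/well, chemical 1 h before SEB/TSST-1 (20 ng/mL each), 90 h, then 6 h dye.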

Read-out in assay [5]: Interleukin 17A (IL17A), IL17A (gene 3605)
Put plainly: BSK_BT_xIL17A: BioMAP Diversity Plus: BT Assay for Interleukin 17A (IL17A) Biomarker Activity (AID 2284229). The conditions noted are these: primary human B cells with PBMC. The method in brief:
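Luminex xMAP quantification of secreted IL-17A after 24 h chemical exposure of a primary human B cell/PBMC co-culture. Signal increases fitted relative to DMSO negative control.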

Read-out in assay [6]: Tumor necrosis factor (Homo sapiens) (UniProt P01375)
Put plainly: BSK_BT_xTNFa: BioMAP Diversity Plus: BT Assay for Tumor necrosis factor alpha (TNF-alpha) Biomarker Activity (AID 2284230). The conditions noted are these: primary human B cells with PBMC. The method in brief:
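Read-out: Luminex xMAP quantitation of secreted TNF-alpha from a B cell/PBMC co-culture 24 h after compound addition. Signal analysed relative to DMSO vehicle, positive fitting direction.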

Read-out in assay [7]: Vascular cell adhesion molecule 1 (VCAM1), VCAM1 (gene 7412)
The assay can be described thus: BSK_MyoF_VCAM1: BioMAP Diversity Plus: MyoF Assay for Vascular cell adhesion molecule 1 (VCAM1) Biomarker Activity (AID 2284231). As to conditions: primary human lung fibroblasts. Put shortly: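 ELISA readout of VCAM-1 on human lung fibroblast cultures 24 hours after dosing, analyzed for signal gain relative to DMSO. Overt cytotoxicity was checked by sulforhodamine B total-protein staining in parallel cultures.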

Tumor necrosis factor (Homo sapiens), sequence (P01375 whole entry, looked up): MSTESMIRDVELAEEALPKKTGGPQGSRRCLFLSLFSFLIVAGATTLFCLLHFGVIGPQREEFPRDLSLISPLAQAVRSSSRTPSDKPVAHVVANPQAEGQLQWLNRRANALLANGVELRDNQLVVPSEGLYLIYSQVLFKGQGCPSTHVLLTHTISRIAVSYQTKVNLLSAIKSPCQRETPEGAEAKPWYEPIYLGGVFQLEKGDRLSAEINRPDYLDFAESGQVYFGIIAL

In the case of `O=C(O)C(F)(F)C(F)(F)C(F)(F)C(F)(F)C(F)(F)C(F)(F)C(F)(F)C(F)(F)C(F)(F)C(F)(F)C(F)(F)C(F)(F)F`, the outcome in assay [1], in assay [2], in assay [3], in assay [4], in assay [5] and in assay [6] was inactive. Further, the outcome in assay [7] was inactive.

The AC50 is the midpoint of the concentration-response curve, whichever way the signal moves. On to `C#C[C@]1(O)CC[C@H]2[C@@H]3CCc4cc(OC)ccc4[C@H]3CC[C@@]21C`, for which the outcome in assay [1], in assay [4], in assay [5] and in assay [7] was inactive. For the same molecule, the figures for the AC50 in assay [2], in assay [3] and in assay [6] were 7.71 µM (active), 29.6 µM (active) and 20 µM (active), respectively.

`FC(F)(F)C(F)(F)CNCC(F)(F)C(F)(F)F`: the result in assay [1], in assay [2], in assay [3], in assay [4], in assay [5] and in assay [6] was inactive. Further, the outcome in assay [7] was inactive.

Take `CS(C)(=O)=O`: the result in assay [1], in assay [2], in assay [3], in assay [4], in assay [5] and in assay [6] was inactive. Moreover, the result in assay [7] was inactive.

For `OCCCC(F)(F)C(F)(F)C(F)(F)C(F)(F)C(F)(F)C(F)(F)C(F)(F)F`, the AC50 in assay [1] was 20.4 µM (active) and 20.1 µM (active); in assay [2], 18.3 µM (active) and 48.6 µM (active); in assay [3], 23.6 µM (active) and 20.6 µM (active); in assay [4], 21 µM (active) and 25.9 µM (active); in assay [5] it was 18.8 µM (active) and 36.4 µM (active); in assay [6] it was 20.2 µM (active) and 23 µM (active). Besides, the AC50 in assay [7] is 51.2 µM (active) and 50.4 µM (active).

As for `COC(=O)CCC(F)(F)C(F)(F)C(F)(F)C(F)(F)F`, the result in assay [1], in assay [2], in assay [3], in assay [4], in assay [5] and in assay [6] was inactive. Besides, the result in assay [7] was inactive.

For `Oc1ccc(Nc2ccccc2)cc1`, the concentration at half-maximal activity (AC50) in assay [1] is 16.7 µM (active); in assay [2], 13.4 µM (active); in assay [3], 22.5 µM (active); in assay [4] it was 20 µM (active); in assay [5], 14.3 µM (active); in assay [6], 30.1 µM (active). In assay [7], the result was inactive.

On to `CCCCCCCCCCCCCCCC[N+](C)(C)Cc1ccccc1`, for which the concentration at half-maximal activity (AC50) in assay [1] is 5.2 µM (active); in assay [2], 0.274 µM (active); in assay [3] it was 2.44 µM (active); in assay [4], 9.92 µM (active); in assay [5], 2.84 µM (active); in assay [6] it was 5.5 µM (active). In addition, the half-maximal activity concentration (AC50) in assay [7] was 2.1 µM (active).

As for `FC(F)(F)C(F)(F)C(F)(F)C(F)(F)C(F)(F)C(F)(F)CC1CO1` (stereo not drawn), the result in assay [1], in assay [2], in assay [3], in assay [4], in assay [5] and in assay [6] was inactive. In addition, the result in assay [7] was inactive.
